A selection: hits, their analogues and other compounds. The true share with any hit is near 18%.
TDP1 cell CPT: growth inhibition of DT40 Tdp1-/-;hTDP1 cells with camptothecin (screen for TDP1 inhibitors); Potency, µM (titrated, usually from 46.2 µM), for the others: at the top dose activity change, negative = growth inhibition, hits mostly inhibitors; chicken DT40 Tdp1-/-;hTDP1 cells + 20 nM CPT, ATP luminescence, 48 h; AID 686979; hit rate 12% among 420,000; note: potency is the fitted concentration of half-maximal effect; nearly all actives have a fitted effect of over 55% in size
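Cell growth measured by CellTiter-Glo luminescence after a minimum 48 h, 37 C compound exposure with 20 nM CPT in Tdp1-knockout DT40 cells stably expressing hTDP1, seeded 400/well; qHTS titration format.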
TDP1 inh: TDP1 (human) enzyme inhibition. Q9NUW8. recombinant TDP1, AlphaScreen DNA substrate cleavage. Potency, µM (highest dose often 130 µM), without a hit: at the top dose activity change, negative = inhibition, actives largely listed as inhibitors. hit rate 0.28% among 350,000. AID 485290; note: potency is the fitted concentration of half-maximal effect; nearly all actives have a fitted effect of over 40% in size
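Compounds were preincubated with Tdp1 (1 nM final) for 15 min at room temperature before substrate (15 nM final) started a 5 min reaction; beads (10 ug/ml final) were then added for 10 min before AlphaScreen detection.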
Six1-Eya2 inh: blocks human Six1 binding to Eya2; activity change, % (no concentration beside the values); hit rate 0.56% among 360,000; AID 651725; Q15475+O00167; AlphaScreen GST-Six1/His-Eya2 binding, biochemical; stronger effect = lower value; in the data active = activity change below about -65%; inconclusive = mostly about -30% to -63%
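AlphaScreen luminescence read after one hour at 37 °C in darkness. Pin-transferred compounds met GST-Six1 and His-Eya2 protein (5X stock 250 nM/500 nM) plus glutathione donor and Ni-chelate acceptor beads (5X, 50 ug/mL).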
TDP1 cell noCPT: qHTS for Inhibitors of human tyrosyl-DNA phosphodiesterase 1 (TDP1): qHTS in cells in absence of CPT | DT40 Tdp1-/- hTDP1 cells, no CPT, ATP luminescence, 48 h | Potency, µM (doses to about 46.2 µM), for the others: at the top dose activity change, negative = growth inhibition, most hits filed as inhibitors | hit rate 15% among 420,000 | AID 686978, 2013; note: potency is the fitted concentration of half-maximal effect; nearly all actives have a fitted effect of over 55% in size
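Chicken DT40 Tdp1-/- cells complemented with human TDP1, screened without camptothecin (DMSO vehicle only), 400 cells/well. Compounds pin-transferred, cells incubated at 37 °C for at least 48 hr. Growth read as ATP-dependent luminescence (CellTiter-Glo, 30 min at RT).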
CtBP-E1A inh: blocks the CtBP interaction with E1A. AlphaScreen GST-E1A/His-CtBP binding, 1536-well; stronger effect = lower value. activity change, % (test concentration not listed). hit rate 0.49% among 340,000; in the data active = activity change below about -65%; inconclusive = mostly about -30% to -63%
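Protein mix (5X: 125 nM each GST-E1A, His-CtBP) was incubated with pinned compound 2 h at 37 deg C in dark, in 50 mM Tris pH 8.0 buffer with 300 mM NaCl. Glutathione donor and nickel acceptor beads followed; AlphaScreen signal read after 1 h.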
IL1B secr inh: inhibitors of inflammasome signaling (IL-1 beta secretion); THP-1 LPS/ATP IL-1B secretion, AlphaLISA, 16 h; stronger effect = lower value; activity change, % at 57.5 µM; hit rate 4.7% among 360,000; in the data active = activity change below about -50%; inconclusive = mostly about -30% to -49%
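THP-1 cells pretreated 1 hr with compounds (up to 57.5 uM final), then stimulated with LPS (250 ng/mL final) plus ATP (1.25 mM final); secreted IL-1B measured by AlphaLISA after 16 hr, decreased signal indicating inhibition.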
Numbers without * were called inactive; u = inconclusive; x = not tested or not shown; [ ] = remark or other dose. Unless noted, calls come from the whole dose curve; as a rule, active = well fitted curve in the direction sought with a large enough effect; inconclusive = small, poorly fitted or top-dose-only effect, or another doubt; inactive = no such curve, though single readings can be large; an effect the other way counts as inactive or inconclusive. % is set by controls: 0 for no effect and ±100 for the full control effect.

SMILES	TDP1 cell CPT	TDP1 inh	Six1-Eya2 inh	TDP1 cell noCPT	CtBP-E1A inh	IL1B secr inh
Cc1cc(C)n2nc(SCC(=O)N3CCCC3)nc2n1	19.6%	0.6%	-1.1	-16.7%	5.3	11.3
COc1ccc(NC(=O)Nc2ccc3c(c2)C(=O)N([C@H](C)CO)C[C@@H](C)[C@@H](CN(C)C(=O)C2CCCCC2)OCCCC[C@H](C)O3)cc1	u	x	-14.7	23.1µM*	22.7	-24.0
CC(C)(C)OC(=O)C(Cl)(C(=O)OC(C)(C)C)c1ccc2nnnn2n1	u	8.4%	8.2	u	3.4	-79.3*
CC1Sc2ccc(C#N)cc2N(Cc2cccc(C(F)(F)F)c2)C1=O (stereo unspecified)	u	x	5.8	u	22.8	55.5
CCOC(=O)c1c(Oc2ccc(C(=O)OC)cc2)nnc(-c2ccccc2)c1-c1ccccc1	16.4µM*	2.5%	x	23.1µM*	x	x
CC(=O)c1cccc(NC(=O)COC(=O)c2cccc(N3C(=O)c4ccccc4C3=O)c2)c1	10.0%	2.3%	-4.7	-4.9%	2.2	11.1
O=C(Cc1csc(-c2ccc(Cl)cc2)n1)Nc1cccc(S(=O)(=O)NC2=NCCC2)c1	-7.3%	0.3%	-25.9	-13.6%	-27.2	-51.7*
COc1ccc(-c2nc3ccc(Br)cn3c2Cc2cccc(F)c2)cc1OC	u	x	-10.6	u	-1.2	-14.1
Cc1cccn2c(=O)c3cc(C#N)c(=NC(=O)c4cccs4)n(CCCOC(C)C)c3nc12	u	1.3%	-0.9	18.4µM*	0.3	-15.5
CCOC(=O)c1ccc(NC(=O)CC2C(=O)N(c3cccc(OC)c3)C(=O)N2Cc2cccnc2)cc1 (stereo unspecified)	13µM*	5.6%	x	20.6µM*	x	x
CCOC(=O)c1c(C)nc2c(C#N)cnn2c1C	-14.4%	4.3%	-8.3	-21.4%	-4.2	-13.1
COCCOC(=O)c1[nH]c2c(c1C)C(=O)CC(c1ccccc1)C2 (stereo unspecified)	0.651µM*	0.0%	-1.5	0.92µM*	6.2	36.4
COc1ccc(C(CC(=O)Nc2ccc(OC)c(OC)c2)N2Cc3ccccc3C2=O)cc1 (stereo unspecified)	u	-2.8%	x	u	x	x
COc1ccc(-c2ccc(SCC(=O)NCc3ccc4c(c3)OCO4)nn2)cc1OC	u	3.5%	-15.7	29.1µM*	-0.5	-94.9*
O=C(c1ccc2c(c1)OCO2)N1CCN(S(=O)(=O)c2ccc(Br)cc2Cl)CC1	-25.1%	0.6%	-1.6	1.9%	-8.1	u
CCc1ccc(S(=O)(=O)c2cn(C)c3cc(N4CCC(C)CC4)c(F)cc3c2=O)cc1	14.6µM*	3.7%	x	14.6µM*	x	x
Cc1cc(C)nc(SCC(=O)Nc2ncc(Cc3cccc(Cl)c3Cl)s2)n1	23.1µM*	-2.3%	-1.0	18.4µM*	3.1	8.4
COc1ccc(/C=N/Nc2cc(C)nc3ccc(OC)cc23)c(OC)c1	11.6µM*	6.0%	4.4	5.8µM*	-27.0	-103.9*
NC(c1csc(Nc2ccc(C(=O)NCCCO)cn2)n1)c1ccccc1Cl (stereo unspecified)	-4.9%	x	u	-12.7%	-76.9*	-16.0
Cc1ccc(CN2C(=O)c3ccccc3C2C(=O)NC2CCCCCC2)cc1 (stereo unspecified)	-13.7%	4.5%	x	u	x	x
O=C(CC(=O)N/N=C/c1cccs1)NCc1ccccc1	9.4%	0.0%	1.6	-22.3%	4.9	1.9
CC(C)(C)OC(=O)N1CCC(c2c(C(=O)N3CCN(c4ncccn4)CC3)cnn2-c2cccc(F)c2)CC1	-3.0%	3.2%	x	-5.9%	x	x
Cc1ccc(S(=O)(=O)N2CCN(C(=O)c3cc(-c4cccs4)nn3-c3ccccc3)CC2)cc1	13µM*	5.3%	2.3	18.4µM*	-14.4	0.0
CCC(C)c1c(O)nc(SCC(=O)N2CCCCCC2)[nH]c1=O (stereo unspecified)	7.8%	x	6.6	-14.0%	3.4	-50.6*
